Test results: PubChem BioAssay AID1159580 (chemical genetic matrix, 2015)
The whole screen tested about 5,500 compounds, of which about 2,000 (36%) were called active. Inconclusive results (about 18%) are left out. Cut-off read from the data, not from the text of the source: active = normalized growth mostly below about 0.91 (no sharp cut-off); inconclusive = no clear call, values can overlap the other calls; inactive = mostly above about 0.92. Some of the results follow.

Test: chemical genetic growth profiling, strain panel (AID 1159580);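 note: tested at 20 µM; growth read once vehicle control cultures reached saturation at 30 °C; 1 = growth at the plate median or of vehicle wells; lower values mean less growth of the strain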
Conditions: growth OD

Measured: normalized growth

CC(=O)O[C@@H]1CC2C(C)(C)C(=O)C=C[C@]2(C)C2CC[C@@]3(C)[C@H](c4ccoc4)OC(=O)[C@H]4O[C@]43[C@@]21C (stereo partly drawn)
inactive: S. cerevisiae deletion strains, locus YJR066W, strain TOR1, stronger effect = lower value 0.932 | S. cerevisiae deletion strains, locus YKL009W, strain mrt4, stronger effect = lower value 1.07 | S. cerevisiae deletion strains, locus YKL068W, stronger effect = lower value 1 | S. cerevisiae deletion strains, locus YKL085W, strain MDH1 (second series), stronger effect = lower value 1.03 | S. cerevisiae deletion strains, locus YKL085W, strain MDH1, stronger effect = lower value 1.03 | S. cerevisiae deletion strains, locus YKL160W, strain elf1, stronger effect = lower value 1.02 | S. cerevisiae deletion strains, locus YKR001C, strain vps1, stronger effect = lower value 0.975 | S. cerevisiae deletion strains, locus YKR026C, strain gcn3, stronger effect = lower value 0.985 | S. cerevisiae deletion strains, locus YKR091W, strain srl3, stronger effect = lower value 1 | S. cerevisiae deletion strains, locus YLL001W, strain dnm1, stronger effect = lower value 0.972 | S. cerevisiae deletion strains, locus YLL026W, stronger effect = lower value 1.01 | S. cerevisiae deletion strains, locus YLL041C, strain sdh2, stronger effect = lower value 0.992 | S. cerevisiae deletion strains, locus YLR027C, strain aat2, stronger effect = lower value 1.02 | S. cerevisiae deletion strains, locus YLR039C, strain RIC1, stronger effect = lower value 0.877 | S. cerevisiae deletion strains, locus YLR058C, strain SHM2, stronger effect = lower value 1 | S. cerevisiae deletion strains, locus YLR102C, strain apc9, stronger effect = lower value 0.993 | S. cerevisiae deletion strains, locus YLR113W, strain HOG1, stronger effect = lower value 0.987 | S. cerevisiae deletion strains, locus YLR221C, strain rsa3, stronger effect = lower value 0.989 | S. cerevisiae deletion strains, locus YLR258W, strain gsy2, stronger effect = lower value 1.01 | S. cerevisiae deletion strains, locus YLR262C, strain YPT6 (second series), stronger effect = lower value 0.927 | S. cerevisiae deletion strains, locus YLR262C, strain YPT6, stronger effect = lower value 0.962 | S. cerevisiae deletion strains, locus YLR268W, strain sec22, stronger effect = lower value 1 | S. cerevisiae deletion strains, locus YLR320W, strain mms22, stronger effect = lower value 0.954 | S. cerevisiae deletion strains, locus YLR330W, strain CHS5, stronger effect = lower value 1.01 | S. cerevisiae deletion strains, locus YLR342W, strain FKS1 (second series), stronger effect = lower value 0.966 | S. cerevisiae deletion strains, locus YLR342W, strain FKS1, stronger effect = lower value 1.01 | S. cerevisiae deletion strains, locus YLR357W, strain rsc2, stronger effect = lower value 1.12 | S. cerevisiae deletion strains, locus YLR370C, strain arc18, stronger effect = lower value 1 | S. cerevisiae deletion strains, locus YLR371W, strain rom2, stronger effect = lower value 0.989 | S. cerevisiae deletion strains, locus YLR384C, strain iki3, stronger effect = lower value 1.02 | S. cerevisiae deletion strains, locus YLR418C, strain cdc73, stronger effect = lower value 1.04 | S. cerevisiae deletion strains, locus YML016C, strain PPZ1, stronger effect = lower value 0.999 | S. cerevisiae deletion strains, locus YML032C, strain rad52, stronger effect = lower value 0.993 | S. cerevisiae deletion strains, locus YML120C, strain ndi1, stronger effect = lower value 0.965 | S. cerevisiae deletion strains, locus YML124C, strain tub3, stronger effect = lower value 0.979 | S. cerevisiae deletion strains, locus YMR058W, strain fet3, stronger effect = lower value 0.983 | S. cerevisiae deletion strains, locus YMR078C, strain ctf18, stronger effect = lower value 0.983 | S. cerevisiae deletion strains, locus YMR125W, strain sto1, stronger effect = lower value 1.07 | S. cerevisiae deletion strains, locus YMR129W, stronger effect = lower value 1 | S. cerevisiae deletion strains, locus YMR205C, strain PFK2, stronger effect = lower value 0.981 | S. cerevisiae deletion strains, locus YMR223W, strain ubp8, stronger effect = lower value 1 | S. cerevisiae deletion strains, locus YMR231W, strain pep5, stronger effect = lower value 1.01 | S. cerevisiae deletion strains, locus YMR263W, strain SAP30, stronger effect = lower value 0.993 | S. cerevisiae deletion strains, locus YMR307W, strain GAS1, stronger effect = lower value 0.918 | S. cerevisiae deletion strains, locus YNL067W, strain RPL9B, stronger effect = lower value 1.01 | S. cerevisiae deletion strains, locus YNL071W, strain lat1, stronger effect = lower value 1 | S. cerevisiae deletion strains, locus YNL183C, strain NPR1, stronger effect = lower value 0.943 | S. cerevisiae deletion strains, locus YNL209W, strain ssb2, stronger effect = lower value 1.01 | S. cerevisiae deletion strains, locus YNL233W, strain BNI4, stronger effect = lower value 1.02 | S. cerevisiae deletion strains, locus YNL248C, strain rpa49, stronger effect = lower value 1.06 | S. cerevisiae deletion strains, locus YNL250W, strain rad50, stronger effect = lower value 1.01 | S. cerevisiae deletion strains, locus YNL271C, strain bni1, stronger effect = lower value 1 | S. cerevisiae deletion strains, locus YNL298W, strain CLA4, stronger effect = lower value 1 | S. cerevisiae deletion strains, locus YNL307C, strain MCK1, stronger effect = lower value 0.989 | S. cerevisiae deletion strains, locus YNL322C, strain KRE1 (second series), stronger effect = lower value 1.01 | S. cerevisiae deletion strains, locus YNL322C, strain KRE1, stronger effect = lower value 1 | S. cerevisiae deletion strains, locus YNR049C, strain mso1, stronger effect = lower value 1.01 | S. cerevisiae deletion strains, locus YNR052C, strain pop2, stronger effect = lower value 0.981 | S. cerevisiae deletion strains, locus YOL006C, strain TOP1, stronger effect = lower value 1.01 | S. cerevisiae deletion strains, locus YOL012C, strain htz1 0.906 | S. cerevisiae deletion strains, locus YOL147C, strain pex11, stronger effect = lower value 0.988 | S. cerevisiae deletion strains, locus YOR001W, strain rrp6, stronger effect = lower value 0.976 | S. cerevisiae deletion strains, locus YOR061W, strain CKA2, stronger effect = lower value 0.997 | S. cerevisiae deletion strains, locus YOR069W, strain VPS5, stronger effect = lower value 1 | S. cerevisiae deletion strains, locus YOR070C, strain gyp1, stronger effect = lower value 1.01 | S. cerevisiae deletion strains, locus YOR080W, strain dia2, stronger effect = lower value 0.996 | S. cerevisiae deletion strains, locus YOR083W, strain WHI5, stronger effect = lower value 0.98 | S. cerevisiae deletion strains, locus YOR106W, strain vam3, stronger effect = lower value 1.03 | S. cerevisiae deletion strains, locus YOR136W, strain idh2, stronger effect = lower value 1.01 | S. cerevisiae deletion strains, locus YOR144C, strain elg1, stronger effect = lower value 0.979 | S. cerevisiae deletion strains, locus YOR184W, strain ser1, stronger effect = lower value 1.02 | S. cerevisiae deletion strains, locus YOR231W, strain MKK1, stronger effect = lower value 0.998 | S. cerevisiae deletion strains, locus YOR265W, strain rbl2, stronger effect = lower value 1.01 | S. cerevisiae deletion strains, locus YOR270C, strain vph1, stronger effect = lower value 0.896 | S. cerevisiae deletion strains, locus YOR290C, strain snf2, stronger effect = lower value 1.02 | S. cerevisiae deletion strains, locus YOR316C, strain cot1, stronger effect = lower value 0.987 | S. cerevisiae deletion strains, locus YPL051W, strain arl3, stronger effect = lower value 1.02 | S. cerevisiae deletion strains, locus YPL078C, strain atp4, stronger effect = lower value 1.01 | S. cerevisiae deletion strains, locus YPL106C, strain sse1, stronger effect = lower value 1.05 | S. cerevisiae deletion strains, locus YPL240C, strain hsp82, stronger effect = lower value 0.997 | S. cerevisiae deletion strains, locus YPL241C, strain CIN2, stronger effect = lower value 0.992 | S. cerevisiae deletion strains, locus YPL256C, strain CLN2, stronger effect = lower value 0.997 | S. cerevisiae deletion strains, locus YPR119W, strain clb2, stronger effect = lower value 0.981 | S. cerevisiae deletion strains, locus YPR141C, strain kar3, stronger effect = lower value 1.01 | S. cerevisiae deletion strains, locus YPR163C, strain tif3, stronger effect = lower value 0.984 | S. cerevisiae deletion strains, locus YPR167C, strain met16, stronger effect = lower value 1 | S. cerevisiae deletion strains, strain wtn01, stronger effect = lower value 1.01 | S. cerevisiae strains, strain wild type, stronger effect = lower value 1
